# Screens (PubChem BioAssay)
# Hits are enriched below; roughly 11% of the tested compounds scored in any of these assays.
# Sm TGR inh: blocks Schistosoma mansoni thioredoxin glutathione reductase; actives 3% (n = 360,000); Potency, µM (doses to about 114 µM), most hits filed as inhibitors; purified TGR, DTNB reduction, TNB absorbance 405 nm; Q962Y6; AID 485364; note: nearly all actives have a fitted effect of over 60% in size
#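 TGR 20 nM + NADPH 100 uM (dispensed conc.), cpd preinc 15 min RT; start with NADPH (500 uM addition) then DTNB (15 mM addition). Kinetic TNB absorbance, 405 nm filter. Four-parameter Hill fit across titration.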
# Pf growth 96h: P. falciparum growth inhibition at 96 hours; Potency, µM (doses to about 28.7 µM), usual class: inhibitors; actives 6.9% (n = 320,000); P. falciparum luciferase reporter growth, 96 h
#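 Two-generation exposure (96 h) targets delayed-death phenotype. Reporter parasites carrying integrated firefly luciferase, in red cells at 2% hematocrit and 0.05% parasitemia final, kept at 37 C, 5% CO2; luminescence loss indicates inhibition.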
# NS1 inh: influenza NS1 inhibition; AID 2326; actives 0.4% (n = 270,000); Potency, µM (top dose mostly 46.1 µM); calls by dose curve; note: actives are rising curves; nearly all actives have a fitted effect of over 50% in size
#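 Growth recovery, yeast-based: influenza A NS1 expressed in S. cerevisiae causes slow growth, and suppressors are detected by OD600. The parent strain without NS1 is used as positive control.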
# Pf growth 48h: inhibits P. falciparum growth in the first generation, 48 h. P. falciparum luciferase growth in erythrocytes, 48 h. Potency, µM (highest dose often 28.7 µM), usual class: inhibitors. actives 5.9% (n = 310,000). AID 504832
#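 A one-generation exposure of luciferase-tagged malaria parasites in RPMI 1640/Albumax erythrocyte culture, 37 C and 5% CO2. Inhibition is inferred from decreased luminescence after adding detection reagent.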
# AMA1-RON2 inh: inhibitors of Plasmodium falciparum AMA1-RON2 interaction; actives 0.2% (n = 360,000); AID 720542; AlphaScreen AMA1-biotinylated RON2 peptide binding; Potency, µM (series often up to 58.2 µM), actives largely listed as inhibitors; note: nearly all actives have a fitted effect of over 45% in size
#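 AMA1 (3D7) with his tag at 25 nM final met compounds first, then biotinylated RON2 peptide at 25 nM; detection used donor plus acceptor beads, 10 µg/mL apiece, read by AlphaScreen after 30 min at room temperature.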
# A number is an active result; n = inactive; u = inconclusive; x = not tested or not shown; [ ] = dose if it differs, or a comment. Unless noted, calls come from the whole dose curve; as a rule, active = well fitted curve in the direction sought with a large enough effect; inconclusive = small, poorly fitted or top-dose-only effect, or another doubt; inactive = no such curve, though single readings can be large; an effect the other way counts as inactive or inconclusive.
SMILES,Sm TGR inh,Pf growth 96h,NS1 inh,Pf growth 48h,AMA1-RON2 inh
CCC(C)(C)NC(=O)C(c1ccc(C)cc1)N(CC1CCCO1)C(=O)c1csnn1 (stereo not given),n,u,n,n,n
CCN1C(=O)C(CC(=O)Nc2ccc(F)cc2)N(CCc2ccc(OC)cc2)C1=S (stereo not given),n,n,n,u,n
COc1ccc(CN2CC(=O)N3[C@H]4c5ccccc5OC[C@@H]4[C@H](c4ccccc4)[C@]3(C)C2=O)cc1,n,u,x,9.3µM,n
N#CC(C#N)=C1CCCc2sccc21,x,x,x,x,n
COC(=O)CCC(=O)OC1(C)C(=O)C=C2C=C(C3CC3)N(CC3CC3)C=C2C1=O (stereo not given),n,4.15µM,n,10.4µM,n
COc1ccc(C)cc1S(=O)(=O)Nc1cccnc1,n,6.57µM,n,n,n
O=C(OCc1ccccc1)/C(=C/c1cccc2ccccc12)NC(=O)c1ccccc1,n,u,n,6.6µM,n
CCN(C(=O)c1cc2cc3ccc(OC)cc3nc2o1)c1cccc(C)c1,n,x,x,x,x
Cc1cc(C)c(S(=O)(=O)/N=C2\C=CC(=O)C(Cl)=C2)c(C)c1,3.98µM,u,n,x,n
CC(C)CCNC(=S)Nc1ccccn1,45µM,n,n,n,n
COc1cccc(/C=C2\SC(=S)N(C(Cc3ccccc3)C(=O)O)C2=O)c1 (stereo not given),n,n,n,n,n
CC(C)CC(OC(=O)c1nsc(Cl)c1Cl)C(=O)NC1CCCC1 (stereo not given),n,n,n,n,n
COc1cc2nc(N3CCN(c4cc(C)ccc4C)CC3)nc(N)c2cc1OC,n,n,n,1.9µM,n
COc1ccc(Nc2c3c(c(C#N)c4nc5ccccc5n24)CCC3)cc1,n,9.3µM,n,u,n
CC1Oc2ccccc2N(CC(=O)N2CCCc3ccccc32)C1=O (stereo not given),n,9.3µM,n,n,n
CCN1CCc2nc(NC(=O)C(c3ccccc3)c3ccccc3)sc2C1,n,8.3µM,n,x,n
CCOC(=O)C1=C(CN2CCN(CC)CC2)NC(=O)NC1c1ccc(Cl)cc1 (stereo not given),n,x,x,x,x
CC(=O)Nc1ccc(OCC(O)Cn2nc(C)c(C(C)=O)c2C)cc1 (stereo not given),n,x,n,n,n
CCCCNS(=O)(=O)c1ccc(S(=O)(=O)N2CCC3(CC2)OCCO3)cc1,n,n,n,n,n
Cc1cccc(C)c1-n1c(C)cc(/C=C2\NC(=O)NC2=O)c1C,u,11.7µM,n,11.7µM,n
COc1ccc(NC(=O)CC2C(=O)N(c3ccc(Cl)cc3)C(=S)N2CCc2ccncc2)cc1 (stereo not given),n,13µM,n,u,n
CCCn1nnnc1SCC(=O)N1C(C)CCCC1C (stereo not given),n,n,n,n,n
C/C(=N\NC(=S)Nc1cccc(C)c1)c1cc2ccccc2o1,n,8.28µM,n,u,n
Cc1ccc2[nH]c(=O)c(CN(C(=O)c3cccc(Cl)c3)C(C)(C)C)cc2c1,n,x,x,x,x
Cn1c(O)c(/C=N/N2CCOCC2)c(=O)n(C)c1=S,n,n,n,13µM,n
SMILES,Sm TGR inh,Pf growth 96h,NS1 inh,Pf growth 48h,AMA1-RON2 inh
COc1ccccc1C(=O)NCCC(=O)NNC(=O)C1COc2ccccc2O1 (stereo not given),n,n,x,n,n
CC(Oc1ccc(Cl)cc1Cl)c1nc(-c2ccc(NC(=O)c3cccnc3)cc2)no1 (stereo not given),n,n,n,3.29µM,n
CC(=O)c1cc(-c2ccccc2)n(CCC(=O)NC2CCCC2)c1C,n,u,x,n,n
CC(Nc1nc(Nc2ccc(F)cc2)nc(SCC(N)=O)n1)c1ccccc1 (stereo not given),n,u,u,u,n
c1ccc(-c2oc3ncnc(NCCN4CCOCC4)c3c2-c2ccccc2)cc1,n,n,n,u,n
CN(Cc1ccccc1)C1=CC(=[N+]2CCCC2)CC(C)(C)C1,n,0.59µM,n,0.93µM,n
O=[N+]([O-])c1nn(-c2ccc(Cl)cc2)n(O)c1=NCc1cccnc1,n,n,n,n,n
COCCn1c(-c2ccc(OC(F)(F)C(F)C(F)(F)F)cc2)nc2c1c(=O)[nH]c(=O)n2CC(C)C (stereo not given),n,6.6µM,n,x,n
CC(Oc1ccc(F)cc1)C(=O)Nc1cc(S(=O)(=O)N2CCOCC2)ccc1N1CCCCC1 (stereo not given),n,3.3µM,x,4.7µM,n
Clc1ccc(C[n+]2cc(-c3ccccc3)n3c2CCC3)cc1Cl,n,u,n,u,n
O=C(CNC(=O)C(c1ccccc1)c1ccccc1)OCc1ccccc1,n,u,n,n,n
COc1ccc(Br)cc1C1C(C(=O)Nc2ccc(C)cc2C)=C(C)Nc2ncnn21 (stereo not given),n,x,x,x,x
COc1ccc(C(Nc2ccc(S(=O)(=O)NCC3CCCO3)cc2)C(=O)NC(C)(C)C)cc1OC (stereo not given),n,n,n,u,n
Cc1cc(Nc2ccc(N(C)C)cc2)n2ncnc2n1,n,n,n,2.33µM,n
O=C(O)c1cc(-c2ccc(C(F)(F)F)cc2)nc2n[nH]c(-c3ccccc3)c12,n,x,x,x,x
CN1C(=O)/C(=C2\SC(=S)N(NC(=O)c3cccnc3)C2=O)c2ccccc21,n,2.94µM,n,n,n
Cc1ccc(S(=O)(=O)CC(=O)Nc2nc3c(C)cc(C)cc3s2)cc1,n,x,x,x,x
CCCn1cc(SCC(=O)NCC2CCCO2)c2ccccc21 (stereo not given),n,n,n,n,n
COC(=O)c1ccc(C23CC4(C2)[C@H](CN(CC2CCCCC2)[C@@H]4c2ccccc2)C3c2ccc(Cl)nc2)cc1 (stereo not given in full),n,9.28µM,n,9.28µM,n
Cc1ccc2nc(N)[nH]c(=O)c2c1Sc1ccncc1,x,2.1µM,x,4.8µM,x
CN1c2ccccc2C(C)(C)[C@]12C=Cc1cc(O)ccc1O2,n,x,n,u,u
Cc1cc(C)cc(NS(=O)(=O)c2ccc3[nH]cc(C(=O)NCc4ccco4)c(=O)c3c2)c1,40µM,n,n,u,n
CCC(=O)NC(=S)Nc1ccc(S(=O)(=O)NC(C)C)cc1,n,u,n,n,n
COc1cccc(OC)c1C(=O)Nc1ccccc1N1CCCCC1,n,n,n,u,n
O=C(Nc1ccc(Oc2ccc(C(F)(F)F)cn2)c(Cl)c1)C1CC1,n,12µM,x,u,n
Cc1onc(-c2c(F)cccc2Cl)c1C(=O)NCc1cccs1,n,n,n,n,n
CC(NC(=O)C1CCN(c2nnc(N3CCCC3=O)s2)CC1)c1ccccc1 (stereo not given),n,n,n,u,n
